Results published in publication PMC7862700, “An all-to-all approach to the identification of sequence-specific readers for epigenetic DNA modifications on cytosine”.

Legend:
Test in all cases: DAPPL (digital affinity profiling via proximity ligation, sequencing); 10 mM Tris-HCl pH 7.5, 50 mM NaCl, 1 mM DTT, 4% glycerol, room temperature, 30 min; GST-TFs on glutathione beads, 16-mer random dsDNA library, 0.1% formaldehyde crosslink after washing; high values mean tight binding
Conditions in all cases: protein: recombinant; tags: N-terminal GST; dsDNA, one strand shown
ETV1 = ETV1 (Homo sapiens, UniProt P50549 1-477)
Outline: (§1)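 Binding signal is given per hexamer as its read frequency for a factor divided by its frequency in the tag-only sample. GST-fused human transcription factors were expressed in yeast, captured on glutathione beads, barcoded with DNA and pooled with that sample, then incubated with 200 nmole of a 16-mer random double-stranded DNA library in Tris/NaCl/DTT/glycerol buffer for 30 min at room temperature. The pools were then washed, crosslinked, proximity-ligated, amplified by PCR and sequenced on an Illumina NextSeq500.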

ERF = target: T1, ERF (Homo sapiens, UniProt P50548 1-548)
T1 sequence: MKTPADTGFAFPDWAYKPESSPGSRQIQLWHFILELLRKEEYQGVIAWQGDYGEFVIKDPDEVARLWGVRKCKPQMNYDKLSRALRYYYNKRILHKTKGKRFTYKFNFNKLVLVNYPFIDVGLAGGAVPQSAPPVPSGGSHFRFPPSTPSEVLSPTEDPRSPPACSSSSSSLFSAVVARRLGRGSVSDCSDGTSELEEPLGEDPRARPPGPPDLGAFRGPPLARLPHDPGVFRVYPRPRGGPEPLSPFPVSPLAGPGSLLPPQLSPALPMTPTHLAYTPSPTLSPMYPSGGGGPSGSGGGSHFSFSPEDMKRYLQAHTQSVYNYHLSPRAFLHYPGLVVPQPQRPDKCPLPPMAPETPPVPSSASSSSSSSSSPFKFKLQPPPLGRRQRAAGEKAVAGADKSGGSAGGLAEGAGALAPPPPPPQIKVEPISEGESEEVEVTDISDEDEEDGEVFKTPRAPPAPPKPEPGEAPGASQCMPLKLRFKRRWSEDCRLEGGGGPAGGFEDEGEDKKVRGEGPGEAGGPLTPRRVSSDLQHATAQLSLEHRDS
Outline: as §1

ETV3L = target: T2, ETV3L (Homo sapiens, UniProt Q6ZN32 1-361)
T2 sequence: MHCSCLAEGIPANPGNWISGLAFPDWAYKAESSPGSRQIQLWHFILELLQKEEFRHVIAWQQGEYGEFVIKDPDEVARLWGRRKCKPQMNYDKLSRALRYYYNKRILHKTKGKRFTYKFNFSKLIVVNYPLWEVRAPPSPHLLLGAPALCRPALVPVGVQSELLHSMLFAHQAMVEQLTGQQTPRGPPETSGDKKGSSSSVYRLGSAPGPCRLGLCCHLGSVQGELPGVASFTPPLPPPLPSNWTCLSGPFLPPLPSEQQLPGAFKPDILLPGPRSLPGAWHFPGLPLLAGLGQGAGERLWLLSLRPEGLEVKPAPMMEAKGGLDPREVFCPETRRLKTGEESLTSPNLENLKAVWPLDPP
Outline: as §1

ETS2 = target: T3, ETS2 (Homo sapiens, UniProt P15036 1-469)
T3 sequence: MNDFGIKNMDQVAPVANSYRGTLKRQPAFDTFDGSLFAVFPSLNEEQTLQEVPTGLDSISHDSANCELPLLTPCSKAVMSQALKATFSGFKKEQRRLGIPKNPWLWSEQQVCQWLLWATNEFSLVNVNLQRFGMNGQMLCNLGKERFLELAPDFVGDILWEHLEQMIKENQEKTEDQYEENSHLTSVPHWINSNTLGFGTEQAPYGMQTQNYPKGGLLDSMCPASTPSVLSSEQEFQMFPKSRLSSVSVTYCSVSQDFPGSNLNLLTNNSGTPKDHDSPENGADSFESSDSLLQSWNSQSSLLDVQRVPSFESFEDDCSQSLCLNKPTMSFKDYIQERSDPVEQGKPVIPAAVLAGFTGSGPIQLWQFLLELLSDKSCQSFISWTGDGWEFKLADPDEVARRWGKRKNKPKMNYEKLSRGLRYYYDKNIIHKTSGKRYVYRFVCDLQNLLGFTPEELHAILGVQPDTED
Outline: as §1

SPDEF = target: T4, SPDEF (Homo sapiens, UniProt O95238 1-335)
T4 sequence: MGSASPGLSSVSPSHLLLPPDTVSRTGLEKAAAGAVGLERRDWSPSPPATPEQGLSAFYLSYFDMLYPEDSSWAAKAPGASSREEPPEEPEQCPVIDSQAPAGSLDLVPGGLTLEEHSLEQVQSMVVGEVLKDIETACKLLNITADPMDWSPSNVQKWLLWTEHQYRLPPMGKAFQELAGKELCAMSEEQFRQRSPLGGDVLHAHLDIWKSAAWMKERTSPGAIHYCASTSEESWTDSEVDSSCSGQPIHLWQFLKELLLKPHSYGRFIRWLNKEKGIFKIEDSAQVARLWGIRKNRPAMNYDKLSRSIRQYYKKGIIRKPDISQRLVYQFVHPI
Outline: as §1

ETV7 = target: T5, ETV7 (Homo sapiens, UniProt Q9Y603 1-341)
T5 sequence: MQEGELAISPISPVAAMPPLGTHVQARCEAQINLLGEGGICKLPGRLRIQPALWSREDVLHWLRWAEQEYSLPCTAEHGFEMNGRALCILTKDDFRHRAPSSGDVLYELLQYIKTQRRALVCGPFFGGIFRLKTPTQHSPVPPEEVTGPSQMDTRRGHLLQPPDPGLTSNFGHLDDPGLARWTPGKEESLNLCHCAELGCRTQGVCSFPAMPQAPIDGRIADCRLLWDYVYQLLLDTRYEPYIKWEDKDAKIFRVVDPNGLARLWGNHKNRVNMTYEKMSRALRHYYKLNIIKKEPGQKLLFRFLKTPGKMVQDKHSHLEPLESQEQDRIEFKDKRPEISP
Outline: as §1

ELF5 = target: T6, ELF5 (Homo sapiens, UniProt Q9UKW6-2 1-255)
T6 sequence: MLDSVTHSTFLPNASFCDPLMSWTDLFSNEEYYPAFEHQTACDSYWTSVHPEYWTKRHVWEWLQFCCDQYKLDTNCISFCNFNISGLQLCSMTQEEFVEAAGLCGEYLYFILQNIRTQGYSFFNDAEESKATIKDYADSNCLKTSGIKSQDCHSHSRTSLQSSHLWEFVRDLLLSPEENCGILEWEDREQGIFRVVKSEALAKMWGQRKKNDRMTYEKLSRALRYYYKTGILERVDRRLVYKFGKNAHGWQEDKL
Outline: as §1

ETV3 = target: T7, ETV3 (Homo sapiens, UniProt P41162-2 1-143)
T7 sequence: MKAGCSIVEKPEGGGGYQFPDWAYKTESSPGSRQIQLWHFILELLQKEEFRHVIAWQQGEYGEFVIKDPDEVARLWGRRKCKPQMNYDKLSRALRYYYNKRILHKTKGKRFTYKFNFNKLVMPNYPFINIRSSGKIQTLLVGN
Outline: as §1

ETV6 = ETV6 (Homo sapiens, UniProt P41212 1-452)
Outline: as §1

Chain of ETV6 (P41212 whole entry): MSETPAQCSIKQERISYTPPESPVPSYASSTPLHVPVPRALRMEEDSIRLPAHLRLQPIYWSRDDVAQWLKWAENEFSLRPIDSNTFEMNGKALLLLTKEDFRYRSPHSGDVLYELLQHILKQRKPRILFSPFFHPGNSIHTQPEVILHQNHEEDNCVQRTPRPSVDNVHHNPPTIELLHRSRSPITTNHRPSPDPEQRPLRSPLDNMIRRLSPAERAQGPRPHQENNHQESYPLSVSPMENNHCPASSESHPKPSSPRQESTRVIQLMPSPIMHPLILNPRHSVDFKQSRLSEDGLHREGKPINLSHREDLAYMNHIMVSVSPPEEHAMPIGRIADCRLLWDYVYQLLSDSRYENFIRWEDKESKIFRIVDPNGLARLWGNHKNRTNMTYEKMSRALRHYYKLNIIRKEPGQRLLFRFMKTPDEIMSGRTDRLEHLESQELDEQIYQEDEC
Chain of ETV1 (P50549 whole entry, the tested form may be a part): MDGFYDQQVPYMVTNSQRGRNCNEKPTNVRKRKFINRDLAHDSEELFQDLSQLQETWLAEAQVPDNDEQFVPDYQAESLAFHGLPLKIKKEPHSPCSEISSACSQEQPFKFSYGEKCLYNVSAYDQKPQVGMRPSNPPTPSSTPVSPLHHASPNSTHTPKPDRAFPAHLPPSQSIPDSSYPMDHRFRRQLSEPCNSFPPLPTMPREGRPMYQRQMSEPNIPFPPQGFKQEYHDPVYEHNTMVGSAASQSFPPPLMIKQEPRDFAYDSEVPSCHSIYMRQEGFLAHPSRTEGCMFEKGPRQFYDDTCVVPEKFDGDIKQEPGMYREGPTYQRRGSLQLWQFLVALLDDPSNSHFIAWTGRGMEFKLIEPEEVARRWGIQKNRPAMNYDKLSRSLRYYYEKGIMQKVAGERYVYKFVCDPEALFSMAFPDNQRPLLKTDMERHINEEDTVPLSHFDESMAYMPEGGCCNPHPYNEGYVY

Q: TACTAT was tested. Which binding signal (ETV1) did it give?
A: 1.28 fold enrichment (6-mer frequency, TF over GST control)

Q: And the binding signal (ERF)?
A: 1.38 fold enrichment (6-mer frequency, TF over GST control)

Q: And the binding signal (ETV3L)?
A: 1.25 fold enrichment (6-mer frequency, TF over GST control)

Q: What about the binding signal (ETS2) of the same sequence?
A: 1.37 fold enrichment (6-mer frequency, TF over GST control)

Q: What about the binding signal (SPDEF) of the same sequence?
A: 1.37 fold enrichment (6-mer frequency, TF over GST control)

Q: What about the binding signal (ETV7) of the same sequence?
A: 1.35 fold enrichment (6-mer frequency, TF over GST control)

Q: What about the binding signal (ELF5) of the same sequence?
A: 1.27 fold enrichment (6-mer frequency, TF over GST control)

Q: What about the binding signal (ETV3) of the same sequence?
A: 1.36 fold enrichment (6-mer frequency, TF over GST control)

Q: And the binding signal (ETV6)?
A: 1.39 fold enrichment (6-mer frequency, TF over GST control)
